# Screens from PubChem BioAssay.
# BLM helicase inh-1 – qHTS Assay for Inhibitors of Bloom's syndrome helicase (BLM). RecQ-like DNA helicase BLM (Homo sapiens), P54132. recombinant BLM DNA unwinding, fluorescence dequenching. Potency, µM (highest dose often 56.1 µM), for inactives: at the highest dose activity change, negative = inhibition, actives largely listed as inhibitors. 350,000 compounds, 0.2% hits;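 note: plate controls were vehicle for no effect and no enzyme for full effect; nearly all actives have a fitted effect of over 35% in size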
# L3MBTL1 inh – qHTS Assay for the Inhibitors of L3MBTL1 | Lethal(3)malignant brain tumor-like protein 1 (Homo sapiens), Q9Y468 | AlphaScreen L3MBTL1–H3K9me1 peptide binding | Potency, µM (series often up to 57.1 µM), for inactives: top-dose activity, negative = inhibition, actives largely listed as inhibitors | 230,000 compounds, 0.66% hits; note: % is set by controls: 0 for no effect and ±100 for the full control effect; nearly all actives have a fitted effect of over 60% in size
#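 Read-out is AlphaScreen signal from streptavidin donor and nickel chelate acceptor beads (10 ug/mL final each) bridging L3MBTL1 (50 nM) and biotinylated K9-monomethylated H3(1-15) peptide (75 nM), after 30 min compound exposure at room temperature.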
# FEN1 inhibitor – qHTS Assay for the Inhibitors of Human Flap endonuclease 1 (FEN1); P39748; Recombinant FEN1 flap cleavage, fluorescence, 15 min; Potency, µM (doses to about 114 µM), without a hit: top-dose activity change, negative = inhibition, usual class: inhibitors; 390,000 compounds, 0.35% hits; AID 588795, 2011; note: % is set by controls: 0 for no effect and ±100 for the full control effect; nearly all actives have a fitted effect of over 65% in size
# Target sequence (P39748 whole entry, looked up): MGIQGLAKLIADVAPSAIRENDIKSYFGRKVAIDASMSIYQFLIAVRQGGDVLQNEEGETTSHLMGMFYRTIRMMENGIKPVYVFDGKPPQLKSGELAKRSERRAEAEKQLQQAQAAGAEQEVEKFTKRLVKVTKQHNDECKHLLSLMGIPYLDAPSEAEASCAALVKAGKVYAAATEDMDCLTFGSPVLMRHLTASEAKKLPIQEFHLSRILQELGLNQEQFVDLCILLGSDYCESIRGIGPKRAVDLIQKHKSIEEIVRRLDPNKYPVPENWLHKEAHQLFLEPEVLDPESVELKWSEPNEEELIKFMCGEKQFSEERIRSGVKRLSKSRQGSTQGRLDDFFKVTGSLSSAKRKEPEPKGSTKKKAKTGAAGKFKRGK
#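 Concentration–response screening of FEN1 (10 nM): 15 min compound preincubation at room temperature, reaction started with 50 nM substrate and read at 0 and 15 min. Corrected, normalized data were fitted by a four-parameter Hill equation.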
# APE1 inh – qHTS Assay for Inhibitors of the Human Apurinic/apyrimidinic Endonuclease 1 (APE1). DNA repair nuclease/redox regulator APEX1 (Homo sapiens), P27695. 350,000 compounds, 0.35% hits. recombinant APE1, TAMRA/BHQ-2 abasic DNA cleavage fluorescence. Potency, µM (highest dose often 65.8 µM), for the others: at the highest dose activity change, negative = inhibition, hits mostly inhibitors;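 note: plate controls were vehicle for no effect and reference inhibitor for full effect; nearly all actives have a fitted effect of over 55% in size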
# Target sequence (P27695 whole entry, looked up): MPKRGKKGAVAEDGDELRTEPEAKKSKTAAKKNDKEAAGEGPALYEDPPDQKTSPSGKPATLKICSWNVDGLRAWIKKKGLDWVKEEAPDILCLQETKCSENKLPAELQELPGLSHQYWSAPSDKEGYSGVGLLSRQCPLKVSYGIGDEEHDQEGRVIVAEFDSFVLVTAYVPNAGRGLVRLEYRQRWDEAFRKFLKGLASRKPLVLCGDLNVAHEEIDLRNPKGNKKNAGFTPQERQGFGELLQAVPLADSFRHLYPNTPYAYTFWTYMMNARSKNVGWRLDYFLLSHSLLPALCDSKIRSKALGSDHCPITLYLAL
#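 Substrate: short duplex with […] THF abasic site, 5'-TAMRA and 3'-BHQ-2, 50 nM final. APE1 at 0.75 nM, preincubated 15 min RT with compound. Fluorescence increase from first to third read measured activity.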
# WRN helicase inh-1 – qHTS for Inhibitors of WRN Helicase; Bifunctional 3'-5' exonuclease/ATP-dependent helicase WRN (Homo sapiens), Q14191; WRN helicase unwinding, fluorescent forked duplex, kinetic; Potency, µM (series often up to 114 µM), inactives show at the top dose activity change, negative = inhibition, hits mostly inhibitors; 360,000 compounds, 0.46% hits; note: % is set by controls: 0 for no effect and ±100 for the full control effect; nearly all actives have a fitted effect of over 55% in size
#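 WRN at 20 nM final was preincubated with compound for 15 min at room temperature; reaction started with 100 nM forked duplex oligonucleotide carrying fluorophore and quencher plus 2 mM ATP (final). Unwinding followed kinetically by red fluorescence (ex 525/em 598 nm).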
# RECQ1 helicase – qHTS Assay for Inhibitors of RecQ-Like Dna Helicase 1 (RECQ1). 240,000 compounds, 0.54% hits. RECQ1 DNA unwinding, red fluorescence kinetic read. AID 2549, 2010. Potency, µM (top dose mostly 57.3 µM), for the others: top-dose activity, negative = inhibition, hits mostly inhibitors;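 note: plate controls were vehicle for no effect and no enzyme for full effect; nearly all actives have a fitted effect of over 30% in size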
#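 RECQ1T1 50 nM; forked duplex (20 bp + 30-nt ss tails) 200 nM, ATP 2 mM final; pH 8.0, 2 mM MgCl2, 2.5 ug/ml poly(dI-dC); 15 min compound preincubation; discontinuous kinetic read over 2 h at RT.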
# WRN helicase inh-2 – qHTS for Inhibitors of WRN Helicase: Confirmatory Assay for Cherry-picked Compounds; shares compounds with WRN helicase inh-1; WRN helicase DNA unwinding, fluorescence kinetic; Potency, µM (series often up to 57.1 µM), for the others: top-dose activity, negative = inhibition, usual class: inhibitors; 610 compounds, 63% hits; AID 720497, 2013; note: nearly all actives have a fitted effect of over 65% in size
# TO displacement – qHTS for Inhibitors of WRN Helicase: Thiazole Orange DNA Binding Counterscreen. thiazole orange DNA binding displacement, fluorescence. AID 720499, 2013. 610 compounds, 10% hits. shares compounds with WRN helicase inh-1. Potency, µM (highest dose often 57.1 µM), for inactives: at the top dose activity change, negative = inhibition, most hits filed as inhibitors;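 note: drop in dye fluorescence marks compound binding to DNA; % is set by controls: 0 for no effect and ±100 for the full control effect; nearly all actives have a fitted effect of over 60% in size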
# BLM helicase inh-2 – qHTS for Inhibitors of WRN Helicase: BLM Helicase Counterscreen for WRN Inhibitors; shares compounds with WRN helicase inh-1; Recombinant BLM helicase DNA unwinding, red fluorescence; Potency, µM (top dose mostly 57.1 µM), for inactives: top-dose activity change, negative = inhibition, usual class: inhibitors; 610 compounds, 60% hits; AID 720503, 2013; note: nearly all actives have a fitted effect of over 60% in size
# Numbers without * were called inactive; i = inactive; u = inconclusive; x = no result given; [ ] = remark or other dose. A selection: hits, their analogues and other compounds. The true share with any hit is near 1%. Calls come from the whole dose curve; as a rule, active = well fitted curve in the direction sought with a large enough effect; inconclusive = small, poorly fitted or top-dose-only effect, or another doubt; inactive = no such curve, though single readings can be large; an effect the other way counts as inactive or inconclusive. Potency is the fitted concentration of half-maximal effect.
SMILES,BLM helicase inh-1,L3MBTL1 inh,FEN1 inhibitor,APE1 inh,WRN helicase inh-1,RECQ1 helicase,WRN helicase inh-2,TO displacement,BLM helicase inh-2
N#C/C(=C\c1ccc(O)c([N+](=O)[O-])c1)c1nc2ccccc2s1,-10.4%,-9.6%,u,-4.4%,31.6µM*,-0.2%,24.1µM*,21.5µM*,24.1µM*
CCN(CC)c1ccc(N=C2C=CC(=O)C=C2NC(C)=O)cc1,x,x,u,x,17.8µM*,x,-13.3%,-11.3%,-23.4%
Cc1ccc(NCc2ccc(O)c3ncccc23)cc1C,-0.7%,-18.9%,5.2%,20.6%,5.3%,-6.6%,x,x,x
CN(N=Cc1ccccc1)C(=S)Nc1ccccc1,x,x,x,x,3.0%,x,x,x,x
O=C1C(Cl)=C(NC(=O)c2ccccc2)C(=O)C(Cl)=C1NC(=O)c1ccccc1,-7.9%,x,79.4µM*,18.6%,20µM*,x,-19.3%,21.5µM*,-26.3%
Cc1ccc(N=Cc2cc(Cc3ccccc3Cl)cc([N+](=O)[O-])c2O)c(O)c1,15.8µM*,x,-31.7%,-10.1%,28.2µM*,u,24.1µM*,u,21.5µM*
CC(=O)[C@@]1(O)Cc2c(O)c3c(c(O)c2[C@H](O[C@H]2C[C@H](N)[C@H](O)[C@H](C)O2)C1)C(=O)c1ccccc1C3=O,x,x,x,x,x,x,24.1µM*,i,24.1µM*
Cc1ccc(NC(=O)Cn2c(=O)n(CCCCC(=O)NCCc3ccc(Cl)cc3)c(=O)c3ccccc32)cc1,-6.8%,x,-2.5%,x,x,x,x,x,x
CCOC(=O)c1nn(-c2ccccc2C)c(=O)c2c(N)scc12,-7.8%,-0.1%,-3.7%,-5.6%,u,-1.6%,u,35.2%,u
CCOC(=O)C1=C(C)NC(C)=C(C(=O)OCC)C1C(=O)OCC(=O)Nc1ccc(NC(C)=O)cc1,x,x,x,x,10.1%,x,x,x,x
COCCCNC(=O)/C=C/c1ccc(Cl)cc1Cl,2.5%,10.3%,-19.6%,2.2%,0.7%,-13.0%,x,x,x
COc1ccccc1-c1cc2nc(-c3ccccc3)cc(N3CCN(C(=O)c4ccco4)CC3)n2n1,x,x,x,x,-2.3%,x,x,x,x
Cc1ccccc1-c1noc(-c2ccccc2OCC(=O)Nc2cccc([N+](=O)[O-])c2)n1,-5.1%,x,-2.5%,x,x,x,x,x,x
COc1ccc(NC(=O)C2(C)CCN2CCc2ccccc2)cc1OC (stereo not given),x,x,x,x,-7.3%,x,x,x,x
c1ccc2c(C(c3c[nH]c4ccccc34)c3c[nH]c4ccccc34)c[nH]c2c1,x,x,0.2%,x,x,x,x,x,x
Cc1ccc(-c2nc3s/c(=C\c4ccco4)c(=O)n3n2)cc1,-10.4%,u,-5.2%,u,-14.7%[57.1 µM],-22.9%,x,x,x
CN1CCN(C2=C(Cl)C(=O)c3ccccc3C2=O)CC1,x,x,u,x,u,x,u,-14.0%,3.41µM*
CCC(=O)Nc1nc(N)n(-c2ccccc2)n1,1.3%,x,-14.0%,-0.7%,-2.8%,i,x,x,x
CC1CCc2nc3ncn(Cc4ccccc4F)c(=O)c3cc2C1 (stereo not given),-0.3%,x,-2.8%,x,x,x,x,x,x
Nc1nc2c(s1)CCc1c-2cnn1-c1ccccc1,-0.1%,31.6µM*,17.8µM*,-9.4%,-24.8%,u,30.4µM*,-15.7%,30.4µM*
COC(=O)c1c(NC(=O)CCCOc2cccc(C)c2)sc2c1C(C(=O)OC)CC2 (stereo not given),-12.5%,x,70.8µM*,x,x,x,-13.6%,-23.2%,u
COc1cccc(C(c2c(C)[nH]n(-c3ccccc3)c2=O)c2c(C)[nH]n(-c3ccccc3)c2=O)c1OC,-3.9%,-0.8%,-23.7%,-8.0%,u,-4.3%,-10.8%,-9.6%,-11.5%
CCOc1ccc(S(=O)(=O)Nc2cc3c(C(=O)OC)c(COC)oc3c3ccccc23)cc1,-2.8%,x,-0.3%,x,x,x,x,x,x
CCCCCCc1cc2cc(-c3nnc(-c4ccccc4O)o3)c(=O)oc2cc1O,-7.7%,9.7%,4.9%,-4.6%,-12.7%,3.1%,x,x,x
COc1ccccc1OCCSc1nc(-c2ccc(C(C)(C)C)cc2)nc2cc(=O)[nH]n12,-7.4%,x,-26.5%,x,x,x,u,u,27.1µM*
SMILES,BLM helicase inh-1,L3MBTL1 inh,FEN1 inhibitor,APE1 inh,WRN helicase inh-1,RECQ1 helicase,WRN helicase inh-2,TO displacement,BLM helicase inh-2
CC1=C(C)CS(=O)N(S(=O)(=O)c2ccccc2)C1 (stereo not given),-12.3%,x,u,2.9%,39.8µM*,-4.7%,-13.2%,-5.4%,-17.3%
CCCCCc1ccc(C)cc1O,-9.8%,x,x,x,x,x,x,x,x
O=C(Nc1nnc([C@H]2C[C@H](O)[C@@H](CO)O2)s1)c1cccc(Oc2ccccc2)c1,x,x,x,x,7.0%[57.1 µM],x,x,x,x
O=C(O)c1ccc(N/N=C/C=C/c2ccc([N+](=O)[O-])o2)cc1,-23.4%,x,u,10.6µM*,u,x,19.2µM*,u,17.1µM*
Cc1ccccc1-c1cccc([C@@H]2C[C@H]3[C@H](CON3C)CN2Cc2cc(Cl)cc(Cl)c2)c1,x,x,13.4%,x,1.2%,x,x,x,x
O=C(O)/C(=C\c1ccc(Cl)cc1)c1ccc(S(=O)(=O)N2CCCC2)s1,x,-0.7%,2.9%,-6.6%,-16.4%,x,x,x,x
N#CCC(=O)Nc1ccc(C(=O)OCC(=O)NNC(=O)c2ccc(Cl)cc2)cc1,x,-8.8%,u,-35.2%,u,x,u,30.4µM*,u
COc1cc(-c2noc(C)c2C#CCCN2C(=O)c3ccccc3C2=O)cc(OC)c1OC,x,x,13.8%,x,x,x,x,x,x
